Source: PubChem BioAssay (NCATS)
Inconclusive results are not listed. Calls of active or inactive are those of the source. Unless noted, calls follow the shape of the dose curve; as a rule, active = well fitted curve in the direction sought with a large enough effect; inconclusive = small, poorly fitted or top-dose-only effect, or another doubt; inactive = no such curve, though single readings can be large; an effect the other way counts as inactive or inconclusive.

Legend:
[1] = target: DNA polymerase III PolC-type (Bacillus subtilis (strain 168)) (UniProt P13267); assay: qHTS Validation Assay for the Inhibitors of DNA Replication in Gram-Positive Bacteria (AID 485295); also: potency is read from the fitted curve at half-maximal effect
Chain of DNA polymerase III PolC-type (Bacillus subtilis (strain 168)) (P13267 whole entry, looked up): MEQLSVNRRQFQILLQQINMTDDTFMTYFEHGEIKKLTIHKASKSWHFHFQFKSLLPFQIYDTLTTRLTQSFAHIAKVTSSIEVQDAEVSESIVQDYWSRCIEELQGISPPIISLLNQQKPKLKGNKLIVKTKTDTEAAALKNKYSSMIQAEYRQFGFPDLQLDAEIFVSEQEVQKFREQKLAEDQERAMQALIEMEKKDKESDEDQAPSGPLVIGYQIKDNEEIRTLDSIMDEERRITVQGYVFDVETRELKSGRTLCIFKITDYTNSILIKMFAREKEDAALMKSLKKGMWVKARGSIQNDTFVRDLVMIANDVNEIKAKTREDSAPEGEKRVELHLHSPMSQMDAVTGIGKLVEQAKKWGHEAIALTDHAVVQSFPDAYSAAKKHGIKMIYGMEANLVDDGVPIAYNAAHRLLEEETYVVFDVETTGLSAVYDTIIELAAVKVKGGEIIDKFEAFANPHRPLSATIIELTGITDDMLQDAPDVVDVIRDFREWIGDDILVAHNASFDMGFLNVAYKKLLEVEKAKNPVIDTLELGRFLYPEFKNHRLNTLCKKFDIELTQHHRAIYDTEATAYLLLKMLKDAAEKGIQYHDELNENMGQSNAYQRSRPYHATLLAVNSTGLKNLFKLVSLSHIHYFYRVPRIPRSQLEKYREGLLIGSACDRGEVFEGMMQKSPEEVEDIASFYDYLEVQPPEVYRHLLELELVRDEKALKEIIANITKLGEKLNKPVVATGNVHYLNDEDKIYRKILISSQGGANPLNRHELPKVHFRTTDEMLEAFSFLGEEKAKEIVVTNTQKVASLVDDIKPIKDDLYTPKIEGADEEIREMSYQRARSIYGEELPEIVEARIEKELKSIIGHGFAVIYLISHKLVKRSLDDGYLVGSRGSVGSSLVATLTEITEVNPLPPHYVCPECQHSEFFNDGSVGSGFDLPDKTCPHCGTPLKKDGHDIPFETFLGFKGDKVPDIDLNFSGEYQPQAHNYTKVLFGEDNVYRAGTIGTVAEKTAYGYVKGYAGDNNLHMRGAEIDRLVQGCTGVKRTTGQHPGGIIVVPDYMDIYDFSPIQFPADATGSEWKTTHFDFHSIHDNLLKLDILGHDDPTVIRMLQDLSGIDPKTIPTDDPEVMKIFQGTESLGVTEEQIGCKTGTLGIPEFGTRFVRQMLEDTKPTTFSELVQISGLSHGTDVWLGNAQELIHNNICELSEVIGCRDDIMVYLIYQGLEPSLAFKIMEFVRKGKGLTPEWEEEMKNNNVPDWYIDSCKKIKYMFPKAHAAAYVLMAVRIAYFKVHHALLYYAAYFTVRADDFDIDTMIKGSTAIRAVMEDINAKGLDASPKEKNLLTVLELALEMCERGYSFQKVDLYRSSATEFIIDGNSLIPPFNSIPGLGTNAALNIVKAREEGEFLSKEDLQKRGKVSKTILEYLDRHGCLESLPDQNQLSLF
Outline: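 Reconstituted B. subtilis Pol III holoenzyme (PolC, beta clamp, SSB, primase) preincubated with compound, then M13Gori single-stranded circular template with dNTPs/NTPs added; room temperature reaction. Stopped with EDTA/PicoGreen; dsDNA fluorescence read, EDTA as full-inhibition control.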

[2] = target: Tumor susceptibility gene 101 protein (Homo sapiens) (UniProt Q99816); assay: qHTS Validation Assay for Iinhibitors of HIV-1 Budding by Blocking the Interaction of PTAP/TSG101 (AID 485342; calls by dose curve)
Outline: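 Tsg101 binding domain (10 uM) with FITC-labeled PTAP peptide (50 nM) in HEPES pH 7.5 buffer, 20 min at r.t. with compounds. Binding measured by fluorescence polarization.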

[3] = qHTS Validation Assay to Find Inhibitors of Chronic Active B-Cell Receptor Signaling (AID 485345; active = well fitted curve in the direction sought with a large enough effect in the main read-out, with a control signal flat, not every such curve was filed as active; also: potency is read from the fitted curve at half-maximal effect)
Outline: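 TMD8 ABC-DLBCL cells stably carrying doxycycline-inducible IkappaBalpha–green luciferase fusion plus unfused red luciferase; compounds 46 uM to 3 nM, 4 h at 37C with doxycycline. Corrected green/red luminescence ratio normalized to 10 uM MG-132 and basal cell wells; curves fitted.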

[4] = target: Beta-2 adrenergic receptor (Homo sapiens) (UniProt P07550); assay: qHTS validation assay of beta-arrestin-biased ligands of beta2-adrenergic receptor (AID 485366)
Chain of Beta-2 adrenergic receptor (Homo sapiens) (P07550 whole entry, looked up): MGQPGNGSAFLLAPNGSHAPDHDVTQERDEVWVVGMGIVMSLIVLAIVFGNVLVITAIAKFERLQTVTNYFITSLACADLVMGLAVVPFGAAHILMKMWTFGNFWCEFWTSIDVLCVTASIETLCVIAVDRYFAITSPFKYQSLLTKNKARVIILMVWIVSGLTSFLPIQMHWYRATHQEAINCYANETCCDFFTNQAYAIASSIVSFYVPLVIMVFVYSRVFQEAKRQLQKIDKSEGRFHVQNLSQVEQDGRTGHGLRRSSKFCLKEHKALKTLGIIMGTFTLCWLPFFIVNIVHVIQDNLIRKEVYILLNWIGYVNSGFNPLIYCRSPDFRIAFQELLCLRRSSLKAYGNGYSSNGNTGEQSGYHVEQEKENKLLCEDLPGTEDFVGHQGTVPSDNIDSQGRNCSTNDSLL
Outline: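 Tango cells (recombinant beta2-AR with recombinant beta-arrestin; recruitment releases tTA driving luciferase) were treated with compounds titrated up to 46 microM for 18 hr at 37 degrees C. Luminescence gave %Activity, and concentration-response curves were curve-classified.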

[5] = Quantitative high throughput screen for delayed death inhibitors of the malarial parasite plastid, 48 hour incubation (AID 488752); also: nearly all actives have a fitted effect of over 65% in size; also: potency is read from the fitted curve at half-maximal effect
Outline: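 Readout is firefly luciferase luminescence from a reporter integrated into the parasite genome, with lower signal taken as inhibited growth. Infected red cells (0.1% parasitemia, 2% hematocrit final) are cultured with compound for one 48 h cycle at 37 C.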

[6] = target: Thioredoxin reductase 1, cytoplasmic (Rattus norvegicus) (UniProt O89049); assay: qHTS Assay for Substrates of Mammalian Selenoprotein Thioredoxin Reductase 1 (TrxR1) (AID 488772);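 also: NADPH fluorescence in the first read after selenite addition and not the 8 min delta; series mostly up to about 57 µM; a drop in NADPH fluorescence below the no-compound background marks a TrxR1 substrate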
Outline: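 Quantitative HTS in Tris-HCl buffer at pH 7.5 with EDTA and Tween-20, using rat TrxR1, 400 uM NADPH and 400 uM selenite (final). A fall in initial NADPH fluorescence relative to background marked substrate behaviour.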

[7] = target: Flap endonuclease 1 (Homo sapiens) (UniProt P39748); assay: qHTS Validation Assay for the Inhibitors of Human Flap endonuclease 1 (FEN1) (AID 488816); also: potency is read from the fitted curve at half-maximal effect
Outline: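 Human FEN1 (10 nM) preincubated 15 min at room temperature with compounds, then flap DNA substrate added at 50 nM final. Fluorescence read at 0 and 15 min; concentration-response fitted with four-parameter Hill equation.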

[8] = target: M-phase phosphoprotein 8 (Homo sapiens) (UniProt Q99549); assay: qHTS Validation Assay for Inhibitors for MPP8 Chromodomain Interactions with Methylated Histone Tails (AID 488949); also: nearly all actives have a fitted effect of over 55% in size; also: potency is read from the fitted curve at half-maximal effect
Chain of M-phase phosphoprotein 8 (Homo sapiens) (Q99549 whole entry, looked up): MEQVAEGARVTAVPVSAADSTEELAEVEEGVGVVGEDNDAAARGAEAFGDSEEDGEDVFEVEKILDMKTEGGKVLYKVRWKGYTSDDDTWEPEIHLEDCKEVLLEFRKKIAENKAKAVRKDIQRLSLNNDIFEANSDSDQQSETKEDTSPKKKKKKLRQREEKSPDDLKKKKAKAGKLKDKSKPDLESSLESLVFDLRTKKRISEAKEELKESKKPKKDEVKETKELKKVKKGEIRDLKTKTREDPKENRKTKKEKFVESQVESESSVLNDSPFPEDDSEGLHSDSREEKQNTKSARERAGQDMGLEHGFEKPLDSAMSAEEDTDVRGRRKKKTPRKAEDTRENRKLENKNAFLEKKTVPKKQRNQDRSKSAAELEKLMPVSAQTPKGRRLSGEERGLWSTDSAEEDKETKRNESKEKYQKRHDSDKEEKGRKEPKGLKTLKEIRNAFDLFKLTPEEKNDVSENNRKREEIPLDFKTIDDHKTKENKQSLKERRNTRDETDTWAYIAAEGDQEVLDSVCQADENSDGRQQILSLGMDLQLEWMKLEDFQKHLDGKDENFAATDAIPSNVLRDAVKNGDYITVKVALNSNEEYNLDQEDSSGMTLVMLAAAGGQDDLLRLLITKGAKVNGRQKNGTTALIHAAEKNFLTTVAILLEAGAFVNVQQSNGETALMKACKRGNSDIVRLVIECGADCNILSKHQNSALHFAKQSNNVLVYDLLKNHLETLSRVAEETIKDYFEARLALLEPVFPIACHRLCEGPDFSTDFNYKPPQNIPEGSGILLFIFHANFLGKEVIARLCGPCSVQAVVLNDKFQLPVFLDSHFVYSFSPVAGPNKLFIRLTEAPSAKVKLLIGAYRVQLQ
Outline: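 MPP8 (50 nM) was pre-bound to 50 nM biotinylated H3(1-18)K9me3 peptide in PBS pH 7.4 with 0.01% Tween-20. Compounds were then added for 30 min at room temperature, and complex disruption was read by AlphaScreen with streptavidin donor and nickel-chelate acceptor beads.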

[9] = target: Methanococcus maripaludis chaperonin (MmCpn) (UniProt Q6LX38); assay: High-Throughput Screening for Modulators of Cytosolic Chaperonin Activity: MmCpn Primary Screen (AID 488978);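 also: 50 nM MmCpn enzyme hydrolysing 30 µM ATP at 37 °C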
Chain of Methanococcus maripaludis chaperonin (MmCpn) (Q6LX38 1-543): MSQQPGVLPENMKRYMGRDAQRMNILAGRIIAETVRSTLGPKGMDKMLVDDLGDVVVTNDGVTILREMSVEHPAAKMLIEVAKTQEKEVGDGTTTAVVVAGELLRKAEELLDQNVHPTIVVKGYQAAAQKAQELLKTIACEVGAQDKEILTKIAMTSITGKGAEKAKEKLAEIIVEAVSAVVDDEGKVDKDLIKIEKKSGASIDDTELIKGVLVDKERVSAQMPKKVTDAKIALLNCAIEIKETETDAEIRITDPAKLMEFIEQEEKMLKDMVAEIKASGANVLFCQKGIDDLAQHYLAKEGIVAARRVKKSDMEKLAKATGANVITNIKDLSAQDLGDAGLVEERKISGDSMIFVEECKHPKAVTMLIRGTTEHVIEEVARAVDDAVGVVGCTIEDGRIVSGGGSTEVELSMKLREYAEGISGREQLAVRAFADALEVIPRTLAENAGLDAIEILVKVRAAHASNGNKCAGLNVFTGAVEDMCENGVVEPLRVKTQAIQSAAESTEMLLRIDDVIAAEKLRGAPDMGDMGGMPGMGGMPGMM
Outline: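 MmCpn at 50 nM final was preincubated 5 min at RT with compound. ATP was then added at 30 uM final for 10 min at 37 C. ADP formed was detected by Transcreener HTRF (665/590 nm).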

[10] = target: Transient receptor potential cation channel subfamily V member 1 (Homo sapiens) (UniProt Q8NER1); assay: HTS Assay for Compounds that Act as Enhancers of the Vanilloid Receptor 1 (AID 488979)
Outline: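 TRPV1 cells loaded with Fluo-8 calcium dye; compound added and Ca2+ signal (ex 480/em 520 nm) followed 3 min, then capsaicin at EC20 added and read 2 more min to detect enhancement.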

[11] = target: D(1A) dopamine receptor (Homo sapiens) (UniProt P21728); assay: HTS Assay for Allosteric Agonists of the Human D1 Dopamine Receptor: Primary Screen for Agonists (AID 488981); also: potency is read from the fitted curve at half-maximal effect
Chain of D(1A) dopamine receptor (Homo sapiens) (P21728 whole entry, looked up): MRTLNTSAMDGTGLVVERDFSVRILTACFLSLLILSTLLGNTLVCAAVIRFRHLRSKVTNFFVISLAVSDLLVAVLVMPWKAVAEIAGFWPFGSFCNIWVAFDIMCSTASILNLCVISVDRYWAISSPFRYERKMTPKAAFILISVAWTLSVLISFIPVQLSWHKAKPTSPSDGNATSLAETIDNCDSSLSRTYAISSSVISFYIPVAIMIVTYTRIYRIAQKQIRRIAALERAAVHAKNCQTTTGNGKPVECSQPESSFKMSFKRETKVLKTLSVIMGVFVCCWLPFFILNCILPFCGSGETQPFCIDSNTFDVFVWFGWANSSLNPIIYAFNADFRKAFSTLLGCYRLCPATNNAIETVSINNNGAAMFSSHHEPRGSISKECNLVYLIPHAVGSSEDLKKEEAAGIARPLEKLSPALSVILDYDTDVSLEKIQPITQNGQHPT
Outline: (§1)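 Tetracycline-induced HEK293 Trex D1 cells with forced coupling to calcium, loaded with no-wash calcium dye; kinetic fluorescence read 180 s after compound addition for agonism, then a further 180 s after an EC20 dopamine challenge for potentiation.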

[12] = target: D(1A) dopamine receptor (Homo sapiens) (UniProt P21728); assay: HTS Assay for Allosteric Agonists of the Human D1 Dopamine Receptor: Primary Screen for Potentiators (AID 488982); also: potency is read from the fitted curve at half-maximal effect
Outline: as §1

[13] = target: D(1A) dopamine receptor (Homo sapiens) (UniProt P21728); assay: HTS Assay for Allosteric Agonists of the Human D1 Dopamine Receptor: Primary Screen for Antagonists (AID 488983);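 also: calcium flux response to an EC80 dopamine challenge measured with no-wash dye; nearly all actives have a fitted effect of over 65% in size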; also: potency is read from the fitted curve at half-maximal effect
Outline: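 Cells are induced with tetracycline and incubated overnight at 30 C, then loaded with calcium dye for 30 to 90 minutes at room temperature. Compound addition is followed by a 180 s read, then an EC80 dopamine addition and another 180 s read.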

[14] = target: ATP-dependent 6-phosphofructokinase (Trypanosoma brucei brucei) (UniProt O15648); assay: qHTS Assay to Find Inhibitors of T. brucei phosphofructokinase: hit validation (AID 492961); also: series mostly up to about 51 µM
Chain of ATP-dependent 6-phosphofructokinase (Trypanosoma brucei brucei) (O15648 whole entry, looked up): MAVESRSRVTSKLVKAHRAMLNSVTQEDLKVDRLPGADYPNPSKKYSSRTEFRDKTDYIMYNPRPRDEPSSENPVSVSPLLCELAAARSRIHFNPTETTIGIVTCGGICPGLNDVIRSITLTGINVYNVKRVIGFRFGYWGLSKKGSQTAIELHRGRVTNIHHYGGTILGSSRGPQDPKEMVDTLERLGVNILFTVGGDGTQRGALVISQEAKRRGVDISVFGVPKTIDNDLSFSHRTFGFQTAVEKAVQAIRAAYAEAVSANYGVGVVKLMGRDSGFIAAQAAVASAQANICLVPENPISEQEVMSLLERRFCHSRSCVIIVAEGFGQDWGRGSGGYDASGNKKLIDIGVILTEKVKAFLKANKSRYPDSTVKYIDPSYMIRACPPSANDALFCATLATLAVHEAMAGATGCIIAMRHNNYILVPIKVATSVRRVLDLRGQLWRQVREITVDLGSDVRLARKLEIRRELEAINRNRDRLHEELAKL
Outline: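 Luminescence from ADP-Glo reports ADP generated as T. brucei PFK (1.25 nM) phosphorylates 0.5 mM fructose-6-phosphate using 0.1 mM ATP. Reactions ran 45 min at room temperature, pH 8.0.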

[15] = target: Thioredoxin reductase 1, cytoplasmic (Rattus norvegicus) (UniProt O89049); assay: qHTS Assay for Inhibitors of Mammalian Selenoprotein Thioredoxin Reductase 1 (TrxR1) (AID 488773); settings: Potency: inhibition;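 also: drop in NADPH fluorescence over an 8 min run after selenite addition; series mostly up to about 57 µM; nearly all actives have a fitted effect of over 40% in size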
Outline: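 Steps: enzyme (90 nM) plus NADPH (400 uM final), 5 min at ~22 deg C; compound added, 15 min; selenite (400 uM final) added; fluorescence followed for 8 min. Concentration-response curves derived from the normalized delta values.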

[16] = target: Thyrotropin receptor (Homo sapiens) (UniProt P16473); assay: qHTS Assay for Antagonists of the Thyroid Stimulating Hormone Receptor (AID 488980); also: series mostly up to about 58 µM
Chain of Thyrotropin receptor (Homo sapiens) (P16473 whole entry, looked up): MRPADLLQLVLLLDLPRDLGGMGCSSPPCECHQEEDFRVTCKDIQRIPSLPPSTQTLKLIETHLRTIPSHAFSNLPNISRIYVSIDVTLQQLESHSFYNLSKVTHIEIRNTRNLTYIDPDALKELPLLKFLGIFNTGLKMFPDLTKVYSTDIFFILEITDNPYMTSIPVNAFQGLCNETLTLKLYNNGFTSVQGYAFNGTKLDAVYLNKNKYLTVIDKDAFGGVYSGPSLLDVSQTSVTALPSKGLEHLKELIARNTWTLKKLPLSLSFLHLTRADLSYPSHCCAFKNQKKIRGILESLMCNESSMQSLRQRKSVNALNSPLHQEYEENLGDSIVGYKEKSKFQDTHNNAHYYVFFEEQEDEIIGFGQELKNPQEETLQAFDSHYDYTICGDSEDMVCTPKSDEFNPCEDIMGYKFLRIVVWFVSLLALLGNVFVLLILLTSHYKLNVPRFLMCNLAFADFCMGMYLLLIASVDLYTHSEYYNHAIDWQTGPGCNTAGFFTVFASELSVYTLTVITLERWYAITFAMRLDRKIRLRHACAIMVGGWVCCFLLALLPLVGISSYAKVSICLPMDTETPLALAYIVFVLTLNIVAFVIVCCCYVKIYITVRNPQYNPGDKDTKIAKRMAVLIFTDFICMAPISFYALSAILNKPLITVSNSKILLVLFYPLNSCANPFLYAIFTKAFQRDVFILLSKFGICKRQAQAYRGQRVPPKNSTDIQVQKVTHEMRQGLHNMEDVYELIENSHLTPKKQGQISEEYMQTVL
Outline: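 TSHR-transfected HEK293 cells (2000/well) in HEPES-buffered HBSS with 70 uM RO 20-1724 were stimulated with 4 nM TSH (EC80, final) in the presence of compound. cAMP was measured by HTRF competition after lysis and 30 min at RT.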

[17] = Validation screen for small molecules that induce genotoxicity in human embryonic kidney (HEK293T) cells expressing luciferase-tagged ELG1 (AID 493106); also: potency is read from the fitted curve at half-maximal effect
Outline: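 Luminescence from an ELG1-luciferase fusion serves as the read-out, rising when genetic stress elevates ELG1 protein. HEK293T reporter cells (2,000 per well) received 23 nL compound, incubated 16 hr at 37 °C, then ONE-Glo for 30 min at room temperature.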

[18] = target: ATP-dependent 6-phosphofructokinase (Trypanosoma brucei brucei) (UniProt O15648); assay: qHTS Validation Assay to Find Inhibitors of T. brucei phosphofructokinase (AID 485368); settings: outcome: dose series up to 57.5 µM
Outline: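 Compounds (up to 57 uM, titration series) were pinned into substrate buffer, then 1.25 nM PFK added; after 45 min at room temperature, ADP product was quantified by ADP-Glo luminescence and concentration-response curves fitted.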

[19] = Quantitative high throughput screen for delayed death inhibitors of the malarial parasite plastid, 96 hour incubation (AID 488745); also: nearly all actives have a fitted effect of over 70% in size; also: potency is read from the fitted curve at half-maximal effect
Outline: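 Infected erythrocytes were added to compound in Albumax-supplemented RPMI 1640 at 0.1% parasitemia and 2% hematocrit (final), incubated 96 h at 37 C under 5% CO2, then luciferase reagent was added and luminescence measured.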

[20] = target: Chromobox protein homolog 1 (Homo sapiens) (UniProt P83916); assay: qHTS Validation Assay for Inhibitors of HP1-beta Chromodomain Interactions with Methylated Histone Tails (AID 488953); also: nearly all actives have a fitted effect of over 50% in size; also: potency is read from the fitted curve at half-maximal effect
Outline: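 50 nM HP1-beta + 50 nM biotin-H3(1-18)K9me3, PBS pH 7.4, 0.01% Tween-20, 30 min RT; compound added, 30 min RT; AlphaScreen beads 10 ug/mL final, 30 min dark; luminescence read.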

Measured: Potency

FC(F)(F)c1ccccc1-n1ccnc1
not listed: [15] | [16] | [17] | [18] | [19] | [20]
inactive: all other assays above

CN(C)CCCN1c2ccccc2Sc2ccc(C(F)(F)F)cc21
active: [13] 1.26 µM
not listed: [5] | [7] | [10] | [14] | [18] | [19] | [20]
inactive: all other assays above

COCCOC(=O)C1=C(C)NC(C)=C(C(=O)OC(C)C)C1c1cccc([N+](=O)[O-])c1 (centres undefined)
active: [3] 9.2 µM
not listed: [5] | [6] | [9] | [14] | [17] | [19] | [20]
inactive: all other assays above

CC(C)COCC(CN(Cc1ccccc1)c1ccccc1)N1CCCC1 (centres undefined)
not listed: [14] | [16] | [18]
inactive: all other assays above

COCCc1ccc(OCC(O)CNC(C)C)cc1 (centres undefined)
not listed: [4] | [14] | [15] | [18]
inactive: all other assays above

CCN(CC)CCNC(=O)c1ccc(NC(C)=O)cc1
not listed: [1] | [16]
inactive: all other assays above

CC(=O)[C@]1(O)Cc2c(O)c3c(c(O)c2[C@@H](O[C@H]2C[C@H](N)[C@H](O)[C@H](C)O2)C1)C(=O)c1ccccc1C3=O
active: [1] 1.06 µM | [19] 3.29 µM | [5] 3.7 µM | [7] 26.7 µM | [8] 28.2 µM | [20] 39.8 µM | [11] 11.2 µM | [12] 2.91 µM | [17] 580 nM
inactive: [4] | [6] | [16] | [14]

CC(=O)Nc1nnc(S(N)(=O)=O)s1
not listed: [4] | [14]
inactive: all other assays above

CN(C)C(=O)Oc1ccc[n+](C)c1
not listed: [1] | [8] | [9] | [20]
inactive: all other assays above

CCN(Cc1ccncc1)C(=O)C(CO)c1ccccc1 (centres undefined)
not listed: [1] | [14]
inactive: all other assays above

C[C@]12C=CC(=O)C=C1CC[C@H]1[C@@H]3C[C@@H](O)[C@](O)(C(=O)CO)[C@@]3(C)C[C@H](O)[C@@]12F
not listed: [3] | [14] | [15]
inactive: all other assays above

CCOC(=O)C1=C(C)NC(C)=C(C(=O)OC)C1c1cccc(Cl)c1Cl (centres undefined)
active: [5] 11.7 µM
not listed: [3] | [7] | [17] | [19]
inactive: all other assays above
